Screening results (PubChem)
Sampled rows, rich in hits. Any-hit rate of the full collection: about 5.1%.
Cl transport mod: KCC2 (human) Cl- transport modulation; KCC2 cells, thallium flux FluoZin-2 fluorescence; B-score of Tl+ flux slope (higher = more flux/activation; lower = inhibition) at 10 µM; 190,000 tested, 2.2% active; AID 1456;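 active means thallium flux slope and its plate-corrected score both differing from the plate sample mean at a set confidence after two filtering rounds, in either direction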;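 further: slope of fluorescence scaled to starting intensity during 10 to 20 s after thallium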
S1P4 agonist: activates the human S1P4 receptor; AID 1509; S1P4-expressing cell line, agonist reporter assay; activation, % at 4.98 µM; 220,000 tested, 0.35% active; O95977; in the data active means activation above about 11%;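 further: 0% = DMSO vehicle and 100% = reference agonist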
RAM network inh: yeast RAM network inhibition; S. cerevisiae dse1pr::URA3 reporter, 5-FOA growth OD615, 2 d; analog-sensitive cbk1-as2 kinase mutant strain; inhibition, % at 50 µM; 190,000 tested, 1.8% active;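 active means inhibition above a set limit, 3 SD over mean compound inhibition, cut at about 8.4% in these data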;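 further: 0% = DMSO-only wells with no growth and 100% = 10 µM 1-NA-PP1 full growth; inhibition rescues growth on 5-FOA so higher OD means more RAM inhibition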
S1P4 antagonist: antagonists of human S1P4 receptor; S1P4-expressing cells, antagonist mode, reporter read-out; inhibition, % at 4.98 µM; AID 1510; 220,000 tested, 0.26% active; in the data active means inhibition above about 29%;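 further: 0% = wells stimulated with agonist and 100% = vehicle wells without agonist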
S1P3 antag: blocks the human S1P3 receptor; Q99500; CHO S1P3 NFAT-BLA reporter, FRET fluorescence, antagonist mode; inhibition, % at 4.98 µM; 170,000 tested, 0.27% active; AID 485;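 active means inhibition above the plate cutoff, the mean inhibition of test wells on that plate plus 3 SD, cut at about 28% in these data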;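 further: cells challenged with S1P at its EC80 of 0.8 µM; blue over green emission ratio from cleaved BLA substrate after 4 h stimulation; 0% = S1P-stimulated wells and 100% = unstimulated DMSO-only wells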
Target sequence (Q99500 whole entry, looked up): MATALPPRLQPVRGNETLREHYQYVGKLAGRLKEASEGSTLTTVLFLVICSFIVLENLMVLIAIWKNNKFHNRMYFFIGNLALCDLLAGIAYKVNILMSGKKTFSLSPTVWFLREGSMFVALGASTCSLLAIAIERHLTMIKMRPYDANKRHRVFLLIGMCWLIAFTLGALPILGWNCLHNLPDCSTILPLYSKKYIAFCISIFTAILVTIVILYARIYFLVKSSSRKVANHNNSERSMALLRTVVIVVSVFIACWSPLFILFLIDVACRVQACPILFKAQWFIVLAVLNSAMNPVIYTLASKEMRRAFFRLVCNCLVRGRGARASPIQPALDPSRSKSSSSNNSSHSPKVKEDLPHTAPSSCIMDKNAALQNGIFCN
ROMK mod: human ROMK K+ channel modulation, primary screen. P48048. AID 1918. 130,000 tested, 2% active. B-score at 10 µM. Tet-inducible ROMK, thallium flux fluorescence; actives lie on both sides;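 active means signal ratio slope over the read window, or its plate-corrected B-score, at least 3 SD from the plate mean, either direction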;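 further: B-score of the F/F0 ratio slope over 7 to 12 s after thallium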
ROMK hit retest: confirmation of human ROMK potassium channel modulators | shares compounds with ROMK mod | ROMK thallium flux, fluorescence ratio; hits give low values | normalized thallium flux (F/F0 slope) at 10 µM | 3,000 tested, 54% active | AID 1917;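 active means Flux at 10 µM at least 3 SD below or above vehicle control mean in one or both replicates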
* hit, by the source's call; i = inactive; ? = inconclusive; / = not tested or not shown.

SMILES	Cl transport mod	S1P4 agonist	RAM network inh	S1P4 antagonist	S1P3 antag	ROMK mod	ROMK hit retest
CCCN1C(=O)c2cc(C(=O)Nc3ccc(OC)cc3OC)ccc2C1Nc1ccc(OC)cc1OC (stereo not given)	-1.4	0	6	8	16	-3.7*	?
Cn1c(C(=O)NCCCN2CCOCC2)cc2c(=O)n(C)c3ccccc3c21	-0.75	1	0	-14	-41	/	/
CCCCn1nnnc1SCC(=O)c1cc(Cl)ccc1OC	-1.3	-1	3	13	/	/	/
CSc1cccc(NC(=S)N(CCCN2CCCC(C)C2)Cc2cccs2)c1 (stereo not given)	0.36	-2	2	21	7	-4.4*	0.058*
Cc1cc(C(=O)OCC(=O)N2CC(C)OC(C)C2)ccc1[N+](=O)[O-] (stereo not given)	0.86	0	-1	-15	1	0.73	/
CCOC(=O)N1CCC2(CC1)NCCc1c2[nH]c2ccccc12	0.041	-1	/	14	-8	-0.78	/
COc1ccc(C(=O)NN(C)c2nc(C(F)(F)F)nc3ccccc23)cc1	-1.3	0	3	10	9	3.5*	0.078
COc1ccccc1N1CCN(C(=O)CSc2ncccc2-c2nc3ccccc3[nH]2)CC1	/	0	2	4	/	-0.86	/
Cc1ccc(C)c(/C=N/NC(=S)NCCc2ccccc2)c1	0.21	-1	6	-5	/	/	/
CCCCn1c(SCC(=O)Nc2cc(C)on2)nnc1-c1ccco1	-0.47	-1	2	-24	/	3.2*	0.078
O=C(CSc1nnc(COc2ccccc2)o1)N1CCN(c2ccccc2)CC1	2.3	-2	3	7	10	0.28	/
O=C(Nc1nc2ccccc2s1)C1CCN(S(=O)(=O)c2cc([N+](=O)[O-])ccc2Cl)CC1	0.3	-1	/	13	26	/	/
Cc1ccc(SCCC(=O)N2CCCC2)cc1	/	0	-1	12	3	/	/
CCn1cc(C(=O)OCC(=O)N(C)Cc2ccccc2)c(=O)c2ccc(C)nc21	0.3	-2	1	-10	-14	2.9*	0.078
CCCCCCCCCCOC(=O)C[N+](C)(C)C/C=C(/C)Cl	0.22	3	0	-9	-4	/	0.057*
COc1ccc(Cl)cc1NC(=S)N(CCCN1CCOCC1)Cc1cn(C)c2ccccc12	0.75	0	3	-17	2	-3.9*	0.078
N#C/C(=C\c1ccc(N2CCOCC2)o1)C(=O)NCC1CCCO1 (stereo not given)	i	-1	2	1	4	-4.2*	0.038*
CC(C)CCN1CCN(Cc2ccc(Sc3nncn3C)o2)CC1CCO (stereo not given)	-0.08	0	0	-11	-17	1.3	/
COc1ccccc1/C=C/C=N/N1CCN(Cc2cccc3ccccc23)CC1	0.79	0	2	-5	/	0.42	/
CCOc1ccc(/C=N/n2cnnc2)cc1	-0.099	2	2	-7	-20	/	/
Cc1ccc(/C=C(\C#N)C(=O)NC(C)C)o1	-0.34	2	-1	-9	3	0.022	/
O=C1NC(=O)/C(=C\c2ccc(N3CCOCC3)o2)N1	-0.034	2	1	0	-13	-3.6*	?
O=c1c2ccccc2nnn1Cc1ccccc1Cl	-1	2	2	-7	-1	-0.018	/
O=C(CNS(=O)(=O)c1ccc(F)cc1)N1CCCCCC1	1.6	-1	0	13	-21	0.023	/
Clc1cccc(-c2cc3nc4c(c(N5CCOCC5)n3n2)CCCC4)c1	-0.17	-1	-1	-5	/	-3.9*	0.064*
O=C(Nc1ccc(NC(=S)NC(=O)c2ccccc2Cl)cc1)c1cccc(Cl)c1	0.36	0	/	-11	/	/	/
Cc1cccc(NC(=S)NNC(=O)c2ccc3c(c2)OCO3)c1	2.5	0	3	-34	1	0.0051	/
CCOC(=O)C(=Cc1cc(=O)c(OC)co1)C(=O)OCC	0.87	0	0	-6	11	-4.1*	0.048*
COC(=O)CSc1nnc(-c2ccc(NS(=O)(=O)c3ccccc3)cc2)o1	-0.12	2	2	2	23	-3.5*	0.056*
CCCCOc1ccccc1C1CC(=O)NC2=C1C(=O)CCC2 (stereo not given)	0.44	-1	2	-1	1	4.7*	0.089
